“And” between values parts separate entries of the source, which are not always exact repeats. Identical values can stand only once. Results filed as inconclusive are left out. The source made the active and inactive calls. How the source made its calls, unless noted: active means hit-call score of the fitted dose curve at least 0.9, where 1 is the maximum; inconclusive means response in the unintended direction; inactive means score below 0.9.
How the values were obtained:
[1] = read-out: solute carrier (SLC22A1), SLC22A1 (gene 6580); assay: LTEA_HepaRG_SLC22A1: Life Technologies and Expression Analysis (LTEA) Assay for solute carrier (SLC22A1) using HepaRG (AID 2283524; active means hit-call score of the fitted dose curve at least 0.9, where 1 is the maximum; inactive means score below 0.9); settings: mRNA level, 48 h; actives raise or lower the signal
How it was run: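 Transcript induction or suppression of SLC22A1 in human HepaRG cultures is scored after 48 h chemical treatment, with DMSO (0.5%) as baseline for bidirectional fitting. Concentrations span eight half-log points topping at 100 uM.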

[2] = read-out: Pyruvate Dehydrogenase Kinase 4 (PDK4), PDK4 (gene 5166); assay: LTEA_HepaRG_PDK4: Life Technologies and Expression Analysis (LTEA) Assay for Pyruvate Dehydrogenase Kinase 4 (PDK4) using HepaRG (AID 2283525; active means hit-call score of the fitted dose curve at least 0.9, where 1 is the maximum; inactive means score below 0.9); settings: mRNA level, 48 h; actives raise or lower the signal
How it was run: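 Eight-point, half-log concentration series (max 100 uM, 0.5% DMSO) applied to differentiated HepaRG cells for 48 h in duplicate. Endpoint: PDK4 mRNA induction or repression by qRT-PCR against DMSO baseline.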

[3] = read-out: NAD(P)H dehydrogenase [quinone] 1 (NQO1), NQO1 (gene 1728); assay: LTEA_HepaRG_NQO1: Life Technologies and Expression Analysis (LTEA) Assay for NAD(P)H dehydrogenase [quinone] 1 (NQO1) using HepaRG (AID 2283526; active means hit-call score of the fitted dose curve at least 0.9, where 1 is the maximum; inactive means score below 0.9); settings: mRNA level, 48 h; actives raise or lower the signal
How it was run: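 NQO1 transcript induction or loss measured by TaqMan qRT-PCR, referenced to three housekeeping genes and fitted bidirectionally against 0.5% DMSO. HepaRG cultures exposed 48 h, duplicate, eight-point half-log series, top 100 uM.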

[4] = read-out: Nuclear factor erythroid 2-related factor 2 (Homo sapiens) (UniProt Q16236); assay: LTEA_HepaRG_NFE2L2: Life Technologies and Expression Analysis (LTEA) Assay for Nuclear factor erythroid 2-related factor 2 (NFE2L2) Transcription Factor using HepaRG (AID 2283527; active means hit-call score of the fitted dose curve at least 0.9, where 1 is the maximum; inactive means score below 0.9;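 further: TaqMan qRT-PCR transcript level normalised to ACTB GAPDH and POLR2A housekeeping genes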); settings: mRNA level, 48 h; actives raise or lower the signal
How it was run: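 Human liver HepaRG line treated in duplicate for 48 h with an eight-point series topping at 100 uM. Gene expression of NFE2L2 by qRT-PCR, bidirectionally fitted against the vehicle control.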

[5] = read-out: succinate dehydrogenase complex iron sulfur subunit B (SDHB), SDHB (gene 6390); assay: LTEA_HepaRG_SDHB: Life Technologies and Expression Analysis (LTEA) Assay for succinate dehydrogenase complex iron sulfur subunit B (SDHB) using HepaRG (AID 2283528; active means hit-call score of the fitted dose curve at least 0.9, where 1 is the maximum; inactive means score below 0.9); settings: mRNA level, 48 h; actives raise or lower the signal
How it was run: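 HepaRG cells (~100,000/well, plated 48 h) exposed in duplicate for 48 h in serum-free induction medium to 8-point half-log series from 100 uM in 0.5% DMSO; mRNA by qRT-PCR normalised to ACTB, GAPDH, POLR2A; bidirectional fit versus DMSO.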

[6] = read-out: Signal transducer and activator of transcription 3 (Homo sapiens) (UniProt P40763); assay: LTEA_HepaRG_STAT3: Life Technologies and Expression Analysis (LTEA) Assay for Signal transducer and activator of transcription (STAT3) using HepaRG (AID 2283529; active means hit-call score of the fitted dose curve at least 0.9, where 1 is the maximum; inactive means score below 0.9); settings: mRNA level, 48 h; actives raise or lower the signal
How it was run: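 In this transcriptional endpoint, HepaRG cultures receive test chemicals at up to 100 uM for 48 h, tested in duplicate. STAT3 mRNA is normalized to ACTB, GAPDH and POLR2A.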

[7] = read-out: solute carrier (SLCO1B1), SLCO1B1 (gene 10599); assay: LTEA_HepaRG_SLCO1B1: Life Technologies and Expression Analysis (LTEA) Assay for solute carrier (SLCO1B1) using HepaRG (AID 2283530; active means hit-call score of the fitted dose curve at least 0.9, where 1 is the maximum; inactive means score below 0.9); settings: mRNA level, 48 h; actives raise or lower the signal
How it was run: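 Differentiated human HepaRG cells, plated 48 h, switched to serum-free induction medium and exposed in duplicate for 48 h to 8 half-log concentrations (top 100 uM) in 0.5% DMSO. SLCO1B1 mRNA by TaqMan qRT-PCR, normalized to ACTB/GAPDH/POLR2A.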

[8] = read-out: sulfotransferase 2A1 (SULT2A1), SULT2A1 (gene 6822); assay: LTEA_HepaRG_SULT2A1: Life Technologies and Expression Analysis (LTEA) Assay for sulfotransferase 2A1 (SULT2A1) using HepaRG (AID 2283531; active means hit-call score of the fitted dose curve at least 0.9, where 1 is the maximum; inactive means score below 0.9); settings: mRNA level, 48 h; actives raise or lower the signal
How it was run: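 Differentiated human HepaRG cells in serum-free induction medium were exposed for 48 h to eight half-log concentrations (top 100 uM, 0.5% DMSO). SULT2A1 mRNA was measured by qRT-PCR, normalized to ACTB, GAPDH and POLR2A, and fitted bidirectionally against DMSO.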

[9] = read-out: Transforming Growth Factor (TGFA), TGFA (gene 7039); assay: LTEA_HepaRG_TGFA: Life Technologies and Expression Analysis (LTEA) Assay for Transforming Growth Factor (TGFA) using HepaRG (AID 2283532; active means hit-call score of the fitted dose curve at least 0.9, where 1 is the maximum; inactive means score below 0.9); settings: mRNA level, 48 h; actives raise or lower the signal
How it was run: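 Gene expression of TGFA was quantified by qRT-PCR after human HepaRG cells were treated for 48 h with test chemicals (eight concentrations, highest 100 uM, 0.5% DMSO). Activity in either direction was fitted relative to DMSO.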

[10] = read-out: Transforming Growth Factor (TGFB1), TGFB1 (gene 7040); assay: LTEA_HepaRG_TGFB1: Life Technologies and Expression Analysis (LTEA) Assay for Transforming Growth Factor (TGFB1) Transporter using HepaRG (AID 2283533; active means hit-call score of the fitted dose curve at least 0.9, where 1 is the maximum; inactive means score below 0.9); settings: mRNA level, 48 h; actives raise or lower the signal
How it was run: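 Differentiated human HepaRG cells in serum-free induction medium were exposed in duplicate for 48 h to eight concentrations (top 100 uM, half-log steps, 0.5% DMSO). TGFB1 mRNA was quantified by qRT-PCR, normalized to ACTB, GAPDH, POLR2A, and fitted bidirectionally against DMSO.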

[11] = read-out: TIMP1, TIMP1 (gene 7076); assay: LTEA_HepaRG_TIMP1: Life Technologies and Expression Analysis (LTEA) Assay for TIMP1 using HepaRG (AID 2283534; active means hit-call score of the fitted dose curve at least 0.9, where 1 is the maximum; inactive means score below 0.9;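 further: TaqMan qRT-PCR signal normalized to ACTB GAPDH and POLR2A housekeeping genes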); settings: mRNA level, 48 h; actives raise or lower the signal
How it was run: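 Differentiated human HepaRG cells in serum-free induction medium were exposed 48 h to chemicals (8 half-log concentrations, top 100 uM, 0.5% DMSO). TIMP1 mRNA was quantified by TaqMan qRT-PCR, normalized to ACTB/GAPDH/POLR2A; bidirectional fit versus DMSO.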

[12] = read-out: Tumor necrosis factor receptor 1 (TNFRSF1A), TNFRSF1A (gene 7132); assay: LTEA_HepaRG_TNFRSF1A: Life Technologies and Expression Analysis (LTEA) Assay for Tumor necrosis factor receptor 1 (TNFRSF1A) using HepaRG (AID 2283535; active means hit-call score of the fitted dose curve at least 0.9, where 1 is the maximum; inactive means score below 0.9); settings: mRNA level, 48 h; actives raise or lower the signal
How it was run: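 Differentiated human HepaRG cells were exposed in duplicate for 48 h in serum-free induction medium to eight concentrations (top 100 uM, half-log steps, 0.5% DMSO). TNFRSF1A mRNA was quantified by qRT-PCR, normalized to ACTB, GAPDH and POLR2A, then fitted bidirectionally against DMSO.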

[13] = read-out: UDP glucuronosyltransferase (UGT1A1), UGT1A1 (gene 54658); assay: LTEA_HepaRG_UGT1A1: Life Technologies and Expression Analysis (LTEA) Assay for UDP glucuronosyltransferase (UGT1A1) using HepaRG (AID 2283538; active means hit-call score of the fitted dose curve at least 0.9, where 1 is the maximum; inactive means score below 0.9); settings: mRNA level, 48 h; actives raise or lower the signal
How it was run: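 UGT1A1 transcript level, measured by qRT-PCR with three housekeeping genes for normalization, after 48 h treatment of human HepaRG cells (0.5% DMSO, duplicates, up to 100 uM, half-log steps, 8 points). Curves fit both directions against DMSO baseline.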

[14] = read-out: X-box binding protein 1 (XBP1), XBP1 (gene 7494); assay: LTEA_HepaRG_XBP1: Life Technologies and Expression Analysis (LTEA) Assay for X-box binding protein 1 (XBP1) using HepaRG (AID 2283540; active means hit-call score of the fitted dose curve at least 0.9, where 1 is the maximum; inactive means score below 0.9); settings: mRNA level, 48 h; actives raise or lower the signal
How it was run: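 Differentiated human HepaRG cells in serum-free induction medium were exposed in duplicate for 48 h to eight half-log concentrations up to 100 uM in 0.5% DMSO. XBP1 mRNA was quantified by qRT-PCR, normalised to ACTB, GAPDH and POLR2A, with bidirectional fitting against DMSO.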

[15] = LTEA_HepaRG_LDH_cytotoxicity: Cytotoxicity Assessment in the Life Technologies and Expression Analysis (LTEA) Assay (AID 2283563)
How it was run: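 Differentiated human HepaRG cells, plated 48 h beforehand, were switched to serum-free induction medium and exposed for 48 h to eight half-log concentrations (top 100 uM) in 0.5% DMSO. LDH was measured in spent medium; activity was fitted relative to DMSO vehicle.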

[16] = ATG_XTT_Cytotoxicity: Cytotoxicity Assessment in the Attagene TRANS-FACTORIAL HepG2 Assay (AID 2283584);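 on AC50: cells exposed to compound for 24 h before reading; active means loss of viability signal versus DMSO baseline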
How it was run: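 HepG2 human liver cells, transiently transfected with multiple GAL4-UAS reporter units, were dosed and read at 24 h by XTT as cell number. Loss of signal was fitted relative to DMSO negative control baseline.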

[17] = TOX21_p53_BLA_p2_viability: Viability Assessment in the Tox21 HCT-116 p53 Agonism Beta-lactamase Assay, Phase 2 (AID 2283591);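 further: compound exposure lasted 16 h at 37 °C; actives lower the ATP signal meaning cytotoxicity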
How it was run: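 HCT-116 p53-bla cells (4000/well) rested 5 h at 37C, then received compounds in DMSO (217-fold dilution) for 16 h at 37C, 5% CO2. After the CCF4 read, CellTiter-Glo was added; ATP luminescence was read after 30 min at room temperature.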

[18] = molecular target: Cellular tumor antigen p53 (Homo sapiens) (UniProt P04637); assay: TOX21_p53_BLA_p2_ratio: Tox21 HCT-116 p53 Agonism Beta-lactamase Assay, Ratio, Phase 2 (AID 2283592)
Cellular tumor antigen p53 (Homo sapiens), sequence (P04637 whole entry, looked up): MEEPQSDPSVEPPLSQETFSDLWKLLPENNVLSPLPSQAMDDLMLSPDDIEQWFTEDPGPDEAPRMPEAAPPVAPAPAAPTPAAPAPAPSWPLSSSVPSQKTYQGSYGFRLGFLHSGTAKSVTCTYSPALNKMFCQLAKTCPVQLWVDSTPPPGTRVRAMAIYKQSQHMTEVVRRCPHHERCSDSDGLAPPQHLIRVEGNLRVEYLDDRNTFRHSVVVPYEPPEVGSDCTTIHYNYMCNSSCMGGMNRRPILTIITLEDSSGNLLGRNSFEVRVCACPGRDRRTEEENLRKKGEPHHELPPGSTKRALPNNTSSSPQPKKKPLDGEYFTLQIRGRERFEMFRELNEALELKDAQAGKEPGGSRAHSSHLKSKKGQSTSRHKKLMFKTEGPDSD
How it was run: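 Ratio endpoint: beta-lactamase cleavage of CCF4-AM, blue (460 nm) over green (530 nm). HCT116 reporter line; 16 h treatment, 37C; substrate 2 h RT.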

Nuclear factor erythroid 2-related factor 2 (Homo sapiens), sequence (Q16236 whole entry, looked up): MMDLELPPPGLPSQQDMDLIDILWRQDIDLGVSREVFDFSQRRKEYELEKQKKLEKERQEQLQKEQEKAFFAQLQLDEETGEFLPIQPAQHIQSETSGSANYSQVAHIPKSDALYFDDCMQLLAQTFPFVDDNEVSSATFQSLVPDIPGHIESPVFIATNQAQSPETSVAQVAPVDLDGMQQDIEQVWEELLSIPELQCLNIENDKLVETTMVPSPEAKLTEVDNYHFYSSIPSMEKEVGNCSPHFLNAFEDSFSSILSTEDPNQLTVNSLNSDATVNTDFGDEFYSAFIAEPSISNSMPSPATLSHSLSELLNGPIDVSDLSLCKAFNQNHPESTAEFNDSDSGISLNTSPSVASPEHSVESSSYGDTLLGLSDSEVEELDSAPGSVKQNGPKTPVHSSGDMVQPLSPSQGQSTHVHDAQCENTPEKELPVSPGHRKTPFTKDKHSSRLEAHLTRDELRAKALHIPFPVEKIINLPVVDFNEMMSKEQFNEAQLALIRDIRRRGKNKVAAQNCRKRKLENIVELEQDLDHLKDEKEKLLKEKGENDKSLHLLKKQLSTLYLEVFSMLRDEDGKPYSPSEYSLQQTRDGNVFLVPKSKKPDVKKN
Signal transducer and activator of transcription 3 (Homo sapiens), sequence (P40763 whole entry, looked up): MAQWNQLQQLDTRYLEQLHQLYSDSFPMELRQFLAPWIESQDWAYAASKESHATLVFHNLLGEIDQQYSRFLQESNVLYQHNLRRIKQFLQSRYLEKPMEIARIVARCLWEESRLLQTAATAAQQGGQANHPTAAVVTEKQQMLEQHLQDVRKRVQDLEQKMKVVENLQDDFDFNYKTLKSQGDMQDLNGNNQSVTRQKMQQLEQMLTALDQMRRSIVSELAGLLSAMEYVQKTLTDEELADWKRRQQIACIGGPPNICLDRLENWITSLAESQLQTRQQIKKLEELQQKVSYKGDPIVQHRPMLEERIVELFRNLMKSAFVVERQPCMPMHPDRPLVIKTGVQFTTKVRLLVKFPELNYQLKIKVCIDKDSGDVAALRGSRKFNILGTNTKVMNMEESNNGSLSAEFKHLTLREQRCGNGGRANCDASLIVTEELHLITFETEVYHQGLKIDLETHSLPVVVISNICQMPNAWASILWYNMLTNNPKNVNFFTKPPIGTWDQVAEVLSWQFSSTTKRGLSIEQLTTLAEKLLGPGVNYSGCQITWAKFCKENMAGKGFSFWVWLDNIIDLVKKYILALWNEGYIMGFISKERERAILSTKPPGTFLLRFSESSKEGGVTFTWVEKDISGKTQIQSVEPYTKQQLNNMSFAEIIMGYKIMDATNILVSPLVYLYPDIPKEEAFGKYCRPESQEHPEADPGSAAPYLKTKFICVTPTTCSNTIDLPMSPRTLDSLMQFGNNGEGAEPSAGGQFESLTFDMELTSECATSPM

With O=C1NS(=O)(=O)c2ccccc21 the outcome [1] was “inactive”, the outcome [2] was “inactive” and the outcome [3] was “inactive”. For the same compound, the outcome [4] was “inactive”, the outcome [5] was “inactive” and the outcome [6] was “inactive”. For the same compound, the outcome [7] was “inactive”, the outcome [8] was “inactive” and the outcome [9] was “inactive”. For the same compound, the outcome [10] was “inactive”, the outcome [11] was “inactive” and the outcome [12] was “inactive”. For the same compound, the outcome [13] was “inactive”, the outcome [14] was “inactive” and the outcome [15] was “inactive”. For the same compound, the outcome [16] was “inactive”.
With COc1cccc(O)c1 the outcome [16] was “inactive”.
For NS(=O)(=O)O, the outcome [16] was “inactive”.
For CCOC=C(C(=O)OCC)C(=O)OCC, the outcome [16] was “inactive”.
In the case of C=Cc1ccc(O)c(OC)c1, the outcome [16] is reported as “inactive”.
For CCc1cccc(CC)c1N(COC)C(=O)CS(=O)(=O)O, the outcome [16] was “inactive”.
With NNC(=O)CCCCC(=O)NN the outcome [16] was “inactive”.
With CCOCCOCC the outcome [17] was “inactive”.
With COc1cc([N+](=O)[O-])ccc1N the outcome [16] was “inactive” and the outcome [18] was “inactive”.
For Oc1c(Cl)ccc(Cl)c1Cl, the outcome [18] was “inactive”.
For CNNCc1ccc(C(=O)NC(C)C)cc1, the outcome [16] was “inactive” and the outcome [18] was “inactive”.
With CC(C)(O)C(=O)c1ccccc1 the outcome [16] was “inactive” and the outcome [17] was “inactive”.
In the case of CC=O, the outcome [16] is reported as “inactive”, the AC50 [17] is reported as 46.2 µM (active) and the AC50 [18] is reported as 3.17 µM (active).
With CC1=NN(c2ccccc2)C(=O)C1 the outcome [17] was “inactive” and the outcome [18] was “inactive”.
With Cc1ccccc1C(OCCN(C)C)c1ccccc1 (stereo not drawn) the outcome [16] was “inactive” and the outcome [17] was “inactive”.
With O=S(=O)(O)c1ccc2cc(O)ccc2c1 the outcome [18] was “inactive”.
For O=C(c1cc(O)c(O)c(O)c1)c1ccc(O)c(O)c1O, the outcome [17] was “inactive” and the AC50 [18] was 59.5 µM (active) and 61.8 µM (active).
In the case of O=C(Nc1ccc(Cl)c(Cl)c1)c1cc(Cl)cc(Cl)c1O, the AC50 [16] is reported as 43.1 µM (active), the AC50 [17] is reported as 0.558 µM (active) and the AC50 [18] is reported as 0.354 µM (active).
